Tau fluor counter: Counterscreen qHTS for Inhibitors of Tau Fibril Formation, Fluorescence Polarization; hit rate 0.93% among 280,000; Potency, µM (titrated, usually from 57.7 µM), inactives show top-dose activity change, negative = decrease; tau K18 P301L Alexa594 fluorescence, heparin fibrillization; AID 1463, 2008; also: nearly all actives have a fitted effect of over 55% in size
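Human K18 P301L tau (15 uM unlabeled plus 0.24 uM Alexa 594-labeled, final) in 100 mM sodium acetate pH 7 was mixed with compound and 20 uM heparin and incubated 6 hr at 37 C.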
Tau fibril FP: qHTS for Inhibitors of Tau Fibril Formation, Fluorescence Polarization | Microtubule-associated protein tau (Homo sapiens), P10636 | K18 P301L tau heparin fibrillization, Alexa594 FP, 6 h | Potency, µM (top dose mostly 57.7 µM), for inactives: top-dose activity, negative = inhibition, hits mostly inhibitors | hit rate 0.39% among 280,000 | AID 1468, 2008; also: nearly all actives have a fitted effect of over 55% in size
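Heparin (20 uM) drove fibril formation of recombinant tau K18 P301L, 15 uM unlabeled with 0.24 uM Alexa 594 label, for 6 hr at 37 C in 100 mM sodium acetate pH 7. Fluorescence polarization (555/632 nm) read 1 hr after 30 uM ThT.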
RORgamma inh: qHTS for inhibitors of ROR gamma transcriptional activity; hit rate 5.4% among 310,000; Potency, µM (highest dose often 53.6 µM), for inactives: at the top dose activity change, negative = inhibition, most hits filed as inhibitors; Drosophila S2 Gal4-RORgamma UAS-luciferase reporter, 20 h; Nuclear receptor ROR-gamma (Mus musculus), P51450; also: nearly all actives have a fitted effect of over 60% in size
Target sequence (P51450 whole entry, looked up, the tested form may be a part): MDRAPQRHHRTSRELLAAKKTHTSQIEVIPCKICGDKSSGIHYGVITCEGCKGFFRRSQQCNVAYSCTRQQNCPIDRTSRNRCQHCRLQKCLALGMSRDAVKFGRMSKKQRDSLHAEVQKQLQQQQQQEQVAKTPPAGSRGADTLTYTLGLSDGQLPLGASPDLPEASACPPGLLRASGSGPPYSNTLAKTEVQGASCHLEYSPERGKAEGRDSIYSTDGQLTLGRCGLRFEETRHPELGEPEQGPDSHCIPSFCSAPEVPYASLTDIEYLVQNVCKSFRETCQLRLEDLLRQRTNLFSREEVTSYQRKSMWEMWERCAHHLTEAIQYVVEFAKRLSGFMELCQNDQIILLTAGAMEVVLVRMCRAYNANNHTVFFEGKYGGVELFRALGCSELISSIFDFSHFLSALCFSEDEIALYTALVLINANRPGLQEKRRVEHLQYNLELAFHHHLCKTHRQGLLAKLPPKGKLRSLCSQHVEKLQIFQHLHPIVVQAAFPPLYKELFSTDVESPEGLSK
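In this cell-based reporter format, copper sulfate (700 uM final) drives Gal4–ROR gamma fusion expression from a metallothionein promoter in Drosophila Schneider cells; compounds preincubated 1 hr, reporter read after 20 hr at ambient temperature.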
Tau ThT inhib: qHTS for Inhibitors of Tau Fibril Formation, Thioflavin T Binding | recombinant tau K18 P301L (four-repeat tau fragment), heparin-induced fibrillization, ThT fluorescence | Potency, µM (titrated, usually from 57.4 µM), without a hit: top-dose activity, negative = inhibition, actives largely listed as inhibitors | hit rate 2.1% among 270,000; also: nearly all actives have a fitted effect of over 55% in size
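Aggregation was driven by heparin (20 uM final) acting on recombinant tau […] bearing P301L in 100 mM sodium acetate pH 7; fibrils were detected with Thioflavin T.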
VP16 counter: VP16 counterscreen qHTS for inhibitors of ROR gamma transcriptional activity; Drosophila S2 Gal4-VP16 UAS-luciferase, luminescence, 20 h; Potency, µM (top dose mostly 53.6 µM), without a hit: top-dose activity, negative = inhibition, hits mostly inhibitors; hit rate 3.5% among 310,000; AID 2546, 2010;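 also: Gal4-VP16 expression switched on by copper sulfate through the metallothionein promoter; nearly all actives have a fitted effect of over 50% in size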
* = called active by the depositor; ? = inconclusive; nt = no result shown; [ ] = dose if it differs, or a comment. Sampled rows, rich in hits. Any-hit rate of the full collection: about 7.3%. Calls follow the shape of the dose curve; as a rule, active = well fitted curve in the direction sought with a large enough effect; inconclusive = small, poorly fitted or top-dose-only effect, or another doubt; inactive = no such curve, though single readings can be large; an effect the other way counts as inactive or inconclusive. % is scaled to controls: 0 for no effect and ±100 for the full control effect; potency is read from the fitted curve at half-maximal effect.

SMILES | Tau fluor counter | Tau fibril FP | RORgamma inh | Tau ThT inhib | VP16 counter
CC(C)C1=CC2=CC[C@@H]3[C@@](C)(C(=O)O)CCC[C@]3(C)C2CC1 (some centres undefined) | -9% | -6% | 0% | -12% | -17%
COc1cc2[nH]c(=S)nc(NCCC(C)C)c2cc1OC | -17% | 12% | 4.5µM* | -8% | 8.9µM*
COC(=O)C1CCN(C(=O)C2CCN(C(=O)[C@@H](NS(=O)(=O)c3ccc(C)cc3)C(C)C)CC2)CC1 | nt | nt | 1.1µM* | nt | ?
Cc1onc(-c2ccccc2)c1C(=O)NNC(=S)NC(=O)c1ccc(Br)cc1 | -6% | 14% | 4.5µM* | -11% | 3.5µM*
CC(/C=N/Nc1nc(C)cc(C)n1)=C\c1ccc(C(C)C)cc1 | -14% | 0% | 11µM* | ? | ?
Cc1ccccc1C | nt | nt | -12% | nt | -17%
COC(=O)CC1[C@@]2(C)C[C@@]34OC5(C)OC6(CC[C@@]7(C)C(c8ccoc8)OC(=O)C(C(C)=O)C7[C@]6(O5)C(O)[C@@]3(O)C2O)[C@]14C (some centres undefined) | 1% | -6% | 4% | -2% | -5%
O=C(O)COc1ccc(CCNS(=O)(=O)c2ccccc2)s1 | nt | nt | 0% | nt | -3%
COc1ccc(CNc2ccc(Br)cc2)cc1 | ? | 8% | 10% | ? | -18%
CC(C)N(Cc1nc(COc2ccccc2)no1)Cc1nccn1C | -10% | -3% | ? | -9% | 23%
O=C(Nc1cccc(O)c1)c1noc2c1CCc1ccccc1-2 | ? | ? | 0.35µM* | -13% | 1.4µM*
O=[N+]([O-])c1cncc([N+](=O)[O-])c1Nc1cccc(O)c1 | nt | nt | ? | nt | 11µM*
C(=N\N(c1ccccc1)c1ccccc1)/c1ccc2c(c1)OCO2 | -22% | 3% | 36% | -7% | -1%
CCN1CCc2nc3sc(C(=O)Nc4cccc(Cl)c4C)c(N)c3cc2C1 | ? | 4% | nt | 10µM* | nt
COc1ccc(CCNC(=O)CCCCn2c(=O)c3ccccc3n(Cc3ccc(Cl)cc3)c2=O)cc1OC | -9% | 0% | nt | -15% | nt
Fc1ccccc1/C=N/Nc1nc2ccccc2o1 | nt | nt | 6.3µM* | nt | 11µM*
COc1ccc(NC(=S)N/N=C/c2ccc(F)cc2)cc1OC | -22% | -1% | 0.63µM* | -18% | 2.5µM*
O=C(O)c1ccc2c(c1)C(=O)N([C@H](Cc1ccc(O)cc1)C(=O)O)C2=O | nt | nt | -7% | nt | -6%
Cc1ccc(-n2c3c(cc(-c4nc(-c5ccc(Cl)cc5)cs4)c2=O)C(=O)CC(C)(C)C3)cc1 | -2% | -12% | nt | 5% | nt
Cc1cc(C(=O)Nc2ccc([N+](=O)[O-])cn2)cs1 | nt | nt | -10% | nt | 8%
COc1ccc(C2CC(c3ccccc3)Nc3nc(NC(=O)c4cccs4)nn32)cc1 (centres undefined) | -7% | -1% | 2.8µM* | -16% | 5.6µM*
CCOCCCNC(=O)C(NC(=O)Cc1cccs1)c1ccc(Cl)cc1 (centres undefined) | 1% | 4% | ? | 6% | 13µM*
O=C(CCCSc1ccc(Cl)cc1)Nc1ccccc1O | nt | nt | ? | nt | 2%
CCCC[C@]12Cc3ccccc3C(O1)c1c(cc(-c3ccccc3)oc1=O)O2 | nt | nt | -115%[10 µM] | nt | ?
CSC1=NSC2=NC(=O)/C(=C\c3coc4ccccc4c3=O)C(=N)N12 | ? | ? | 9% | 14µM* | 6%
SMILES | Tau fluor counter | Tau fibril FP | RORgamma inh | Tau ThT inhib | VP16 counter
Cc1ccc(NC(=S)Nc2cccc3cnccc23)cc1C | 9% | 7% | ? | 6% | 3.2µM*
CCOC(=O)c1c(C)oc2c1c(C(c1cccnc1)N1CCOCC1)c(O)c1ccccc12 (centres undefined) | ? | -5% | ? | 18µM* | ?
CCCn1nnnc1NC(=O)c1cc(Cl)ccc1Cl | 10% | 6% | 1.6µM* | 3% | 2.2µM*
C#CCOC(=O)NC(/C=C/CCCC)c1ccccc1 (centres undefined) | -14% | 0% | 4% | -7% | 16%
COc1cc(Cl)ccc1OCc1cc(C(=O)NCC(C)c2ccccc2)no1 (centres undefined) | nt | nt | 15% | nt | ?
COCC(=O)N(CCc1ccc(OC)c(OC)c1)Cc1nc2ccccc2c(=O)[nH]1 | -3% | -4% | -32% | 1% | -13%
CCc1ccc2oc(=O)cc(CN3CCCCC3)c2c1 | nt | nt | -6% | nt | 0%
Cc1cc(C)cc(NC(=O)COCc2cc(-c3ccc4c(c3)OCO4)on2)c1 | 8% | 3% | nt | 10% | nt

Screening results deposited in PubChem by National Center for Advancing Translational Sciences (NCATS).
